# Test results from the OligoGym collection.
# Biological target: FGF2
# Experiment: pooled miR-30 sensor sort-seq; sequence = guide strand
# Conditions: shRNA
# Further: reference of the scale not given here.
row,Sequence,sensor-assay potency score (higher = more potent)
1,TAGCTTGATGTGAGGGTCGCTC,-0.132
2,TATTAGATTCCAATCGTTCAAA,-0.684
3,AACGGTTAGCACACACTCCTTT,0.1
4,TAGACACAACTCCTCTCTCTTC,-0.65
5,TTTGCAGTACAGCCGCTTGGGG,-0.977
6,TTAGAAGCCAGTAATCTTCCAT,0.816
7,TTGATAGACACAACTCCTCTCT,0.382
8,TTCAGTGCCACATACCAACTGG,-0.475
9,TAGTTATTAGATTCCAATCGTT,-0.676
10,TTGCAGTACAGCCGCTTGGGGT,-1.34
11,TTCTAAAATATACTTCTTCTTT,-0.418
12,TAACGGTTAGCACACACTCCTT,-1.27
13,TAACACATTTAGAAGCCAGTAA,-0.0447
14,TTGGAAGAAAAAGTATAGCTTT,0.162
15,TTTGGATCCAAGTTTATACTGC,-0.268
16,AAAAAAGAAACACTCATCCGTA,0.00256
17,TGGTGTATTTCCTTGACCGGTA,-0.344
18,TAGCTTTCTGCCCAGGTCCTGT,-0.929
19,TTTGATAGACACAACTCCTCTC,0.744
20,TCCATCTTCCTTCATAGCCAGG,-1.98
21,TGAGGGTCGCTCTTCTCCCGGA,-0.455
22,TAGAAGCCAGTAATCTTCCATC,-0.587
23,ATAGACACAACTCCTCTCTCTT,-0.298
24,TATACTTCTTCTTTCATGTGAA,0.715
